Screening results: PubChem BioAssay, National Center for Advancing Translational Sciences (NCATS)
Only some compounds are listed: those with a hit (about 3.7% of all), similar ones and a draw of the others.
PLK1 PBD inh – blocks phosphopeptide binding to human PLK1 polo-box domain | Plk1 PBD binding of FITC phosphopeptide, fluorescence polarization | Potency, µM, without a hit: max response, negative = inhibition, actives largely listed as inhibitors | actives 2.8% (n = 360,000) | AID 720504; note: potency is the fitted concentration of half-maximal effect; series mostly up to about 57 µM; % is set by controls: 0 for no effect and ±100 for the full control effect; nearly all actives have a fitted effect of over 65% in size
VDR inhibitor – vitamin D3 receptor (human) inhibition; actives 0.93% (n = 400,000); P11473; Potency, µM, without a hit: max response, negative = inhibition, usual class: inhibitors; AID 504847; VDR-SRC2-3 peptide fluorescence polarization, 2 h; note: potency is the fitted concentration of half-maximal effect; % is set by controls: 0 for no effect and ±100 for the full control effect
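After 23 nl compound addition and a short centrifugation, plates sat for 2 hours at ambient temperature; polarization of fluorescence then indicated loss of VDR binding to peptide SRC2-3.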
PI5P4K alpha inh – blocks human PI5P4K alpha kinase activity; P48426; PI5P4Kalpha enzyme, ADP-Glo luminescence, 60 min; hits give low values; max response, %; actives 1.2% (n = 330,000); AID 652105; active = max response of -50% or lower; inconclusive = between -30% and -50%; inactive = -30% or higher; note: value at the top dose of about 77 µM; % is set by controls: 0 for no effect and ±100 for the full control effect
Target sequence (P48426 whole entry, looked up): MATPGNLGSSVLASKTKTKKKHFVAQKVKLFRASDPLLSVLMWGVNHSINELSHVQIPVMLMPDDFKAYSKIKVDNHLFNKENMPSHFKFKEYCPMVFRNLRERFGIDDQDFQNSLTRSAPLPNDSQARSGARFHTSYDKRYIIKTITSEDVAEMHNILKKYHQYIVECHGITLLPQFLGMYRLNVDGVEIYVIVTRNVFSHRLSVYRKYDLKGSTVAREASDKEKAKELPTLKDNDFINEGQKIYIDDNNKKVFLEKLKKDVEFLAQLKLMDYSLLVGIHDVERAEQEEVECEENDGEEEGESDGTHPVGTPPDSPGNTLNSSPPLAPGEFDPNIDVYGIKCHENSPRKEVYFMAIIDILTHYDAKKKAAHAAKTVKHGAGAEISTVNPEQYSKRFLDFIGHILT
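ADP-Glo luminescence end-point read after a 60 min room-temperature kinase reaction of PI5P4Kalpha plus substrate, initiated with ATP at 5 microM final. Buffer: 0.038 M HEPES pH 7.4, EGTA, 0.1% CHAPS, 5% DMSO.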
WRN inhibitor – inhibitors of human WRN helicase; Q14191; AID 651768; Potency, µM (doses to about 114 µM), without a hit: at the top dose activity change, negative = inhibition, usual class: inhibitors; actives 0.46% (n = 360,000); WRN helicase unwinding, fluorescent forked duplex, kinetic; note: potency is the fitted concentration of half-maximal effect; % is set by controls: 0 for no effect and ±100 for the full control effect; nearly all actives have a fitted effect of over 55% in size
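Fluorescence dequenching readout, ex 525 nm/em 598 nm, kinetic mode: forked duplex DNA (100 nM final) with adjacent fluorophore and quencher unwound by WRN (20 nM final) with 2 mM ATP. Compound preincubation 15 min, room temperature.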
TCR act – T cell receptor activation. 330,000 tested, under 10 active. Potency, µM (series often up to 9.22 µM), inactives show top-dose activation of IL-2 secretion, hits mostly activators. primary human leukocytes, anti-CD3, IL-2 HTRF, 48 h; note: % of control where 0% means no effect
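Compounds are tested in HTS on primary human leukocytes co-incubated with a-CD3 beads for 48 hr. IL-2 output is measured by time-resolved FRET.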
FEN1 inhibitor – human FEN1 inhibition. actives 0.35% (n = 390,000). AID 588795. Recombinant FEN1 flap cleavage, fluorescence, 15 min. Potency, µM (top dose mostly 114 µM), for inactives: top-dose activity change, negative = inhibition, actives largely listed as inhibitors. P39748; note: potency is the fitted concentration of half-maximal effect; % is set by controls: 0 for no effect and ±100 for the full control effect; nearly all actives have a fitted effect of over 65% in size
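FEN1 at 10 nM preincubated with compounds 15 min at room temperature, then flap DNA substrate added at 50 nM final. Signal read at 0 and 15 min; concentration-response fitted with four-parameter Hill equation.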
Active calls of the source: *; ? = inconclusive; / = not tested or not shown; [ ] = remark or other dose. Unless noted, calls come from the whole dose curve; as a rule, active = well fitted curve in the direction sought with a large enough effect; inconclusive = small, poorly fitted or top-dose-only effect, or another doubt; inactive = no such curve, though single readings can be large; an effect the other way counts as inactive or inconclusive.

SMILES | PLK1 PBD inh | VDR inhibitor | PI5P4K alpha inh | WRN inhibitor | TCR act | FEN1 inhibitor
O=[N+]([O-])c1cccc(S(=O)(=O)Nc2nc3ccccc3nc2Nc2cccc(S(=O)(=O)N3CCCCC3)c2)c1 | 24µM* | 2% | ? | ? | 1%[46.1 µM] | ?
Cc1ccc(C(C[N+](=O)[O-])c2c(N)n(C)c(=O)n(C)c2=O)cc1 (centres undefined) | -17% | 79µM* | 10 | -3% | 4% | 20%
Cc1ccc(C(=O)OCC(=O)c2ccc(CC(=O)N3CCOCC3)s2)c(C)c1 | -21% | -8% | ? | 50µM* | 5% | 0%
O=C(CCCN1C(=O)/C(=C\c2ccccc2)SC1=S)Nc1ccc(C(=O)O)cc1 | -21% | ? | -6 | -7% | 0% | -1%
CCC(=O)N1CCc2cc(Br)cc(S(=O)(=O)N3CCCC(C(=O)NCc4ccccc4)C3)c21 (centres undefined) | / | 2% | / | / | / | 79µM*
COc1cccc(NC(=O)c2sc3ncn(CC(=O)N4CCN(c5ccccn5)CC4)c(=O)c3c2C)c1 | 13µM* | 25µM* | -27 | 1% | -1% | 4%
N#CC1(NC(=O)COC(=O)c2ccccc2[N+](=O)[O-])CCCCC1 | -4% | -1% | 3 | 3% | 7% | -6%
CCOC(=O)C1C(=O)C=C(c2ccc(C)cc2)CC1c1ccccc1 (centres undefined) | 1% | 5% | -2 | -5% | 3% | -3%
CCOc1ccc(OCC(=O)Nc2c(C(=O)Nc3ccc(C)cc3)oc3ccccc23)cc1 | / | -5% | / | / | / | 15%
O=C1CN(CCN2CC(=O)NC(=O)C2)CC(=O)N1 | / | / | / | / | / | -1%
CN(C)C(=O)NC(Nc1cccc([N+](=O)[O-])c1)C(Cl)(Cl)Cl (centres undefined) | 30µM* | -22% | -9 | 5% | -45% | -3%
COc1ccc(/C=C/C(=O)Nc2ccncc2)cc1OC | -14% | -18% | 1 | -7% | 4% | -14%
COc1cc(/C=N/N2CCCCC2)cc([N+](=O)[O-])c1O | -13% | 31% | -23 | -6% | 12% | -3%
O=C(CNC(=O)c1[nH]cnc1C(=O)NC(c1ccccc1)c1ccccc1)OCc1ccccc1 | 24µM* | -17% | -2 | -7% | 0% | -21%
Cn1c(N=Cc2ccc([N+](=O)[O-])cc2)c(N)c(=O)n(C)c1=O | -15% | ? | 15 | ? | 2% | -3%
CC1Cc2ccccc2N1C(=O)c1ccc2nccnc2c1 (centres undefined) | 2% | -6% | -6 | 12% | -13% | 3%
O=C(NC(C(=O)O)c1ccccc1)c1ccccc1 (centres undefined) | -1% | 1% | 0 | 4% | 13% | -6%
O=C(C[n+]1cccc(Cl)c1)c1ccc(O)c(O)c1 | / | / | / | / | / | -15%
COc1ccc2[nH]c3c(=O)n(CCCCC(=O)NCCC(C)C)c(=S)[nH]c3c2c1 | 12µM* | -26% | -30 | -4% | 6% | 16%
O=C1N=c2ccc(Br)cc2=C1c1sc(=S)n(NS(=O)(=O)c2ccccc2)c1O | 24µM* | ? | -98* | -20%[11.6 µM] | / | 79µM*
COc1ccc(C(=O)CCN2CCc3cc(OC)c(OC)cc3C2)cc1 | 27µM* | ? | -1 | -33% | 2% | 0%
Cc1nc(NCC(=O)c2c[nH]c3ccccc23)sc1C | / | / | / | / | / | -14%
